# Screening data from PubChem BioAssay.
# Sampled rows, rich in hits. Any-hit rate of the full collection: about 2.7%.
# Tau FP inhib: inhibitors of human tau fibril formation. 280,000 compounds, 0.39% hits. Potency, µM (top dose mostly 57.7 µM), for the others: top-dose activity, negative = inhibition, usual class: inhibitors. K18 P301L tau heparin fibrillization, Alexa594 FP, 6 h. AID 1468. P10636; further: potency means the concentration at half of the fitted maximal effect; nearly all actives have a fitted effect of over 55% in size
# Target sequence (P10636 561-689 P618L limits assumed): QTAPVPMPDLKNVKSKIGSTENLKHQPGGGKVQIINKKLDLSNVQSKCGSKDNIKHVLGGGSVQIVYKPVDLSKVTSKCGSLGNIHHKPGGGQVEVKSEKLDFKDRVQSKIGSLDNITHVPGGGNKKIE
#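 Human tau K18 […] P301L fragment, 15 uM unlabeled plus 0.24 uM Alexa 594-labeled tau (final), with compound and 20 uM heparin in 100 mM sodium acetate pH 7; 6 hr at 37 C, then Alexa 594 FP read.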
# Tau ThT inhib: blocks human tau fibril formation measured by thioflavin T; 270,000 compounds, 2.1% hits; AID 1460; recombinant tau K18 P301L, heparin-induced fibrillization, ThT fluorescence; Potency, µM (top dose mostly 57.4 µM), for inactives: at the highest dose activity, negative = inhibition, hits mostly inhibitors; further: potency means the concentration at half of the fitted maximal effect; nearly all actives have a fitted effect of over 55% in size
#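 Aggregation was driven by heparin (20 uM final) acting on recombinant tau […] bearing P301L in 100 mM sodium acetate pH 7; fibrils were detected with Thioflavin T.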
# Tau fluor cs: counter-screen for tau fibril formation inhibitors; 280,000 compounds, 0.93% hits; Potency, µM (titrated, usually from 57.7 µM), without a hit: top-dose activity change, negative = decrease; tau K18 P301L Alexa594 fluorescence, heparin fibrillization; further: potency means the concentration at half of the fitted maximal effect; nearly all actives have a fitted effect of over 55% in size
#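 Human tau K18 P301L (15 uM unlabeled, 0.24 uM Alexa 594-labeled) in 100 mM sodium acetate pH 7 with 20 uM heparin, 6 hr at 37 C. ThT 30 uM added, 1 hr ambient; Alexa 594 FP and total fluorescence read at 555/632 nm.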
# Coupling enz: coupling enzyme interference in Giardia aldolase counter-screen; 290,000 compounds, 0.67% hits; activity change, negative = inhibition, % at 58.2 µM, hits read low; AID 2472; coupling enzyme system counterscreen, AmpLite Red fluorescence; in the data active means activity change below about -30%
#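 Compounds tested against the coupling enzymes alone at 57.5 uM final; readout was AmpLite Red fluorescence (525/598 nm) after 20 min at RT.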
# Starred values were filed as active, the others as inactive; ? = inconclusive; nt = no result shown; [ ] = another dose, or the depositor's remark. Unless noted, the call rests on the fitted dose curve; in most records, active means well fitted curve in the direction sought with a large enough effect; inconclusive means small, poorly fitted or top-dose-only effect, or another doubt; inactive means no such curve, though single readings can be large; an effect the other way counts as inactive or inconclusive. On the % scale 0 is the no-effect control and ±100 the full control effect.
SMILES,Tau FP inhib,Tau ThT inhib,Tau fluor cs,Coupling enz
COC(=O)c1ccc2c(c1)N(Cc1ccccc1)C(=O)c1ccccc1S2(=O)=O,-3%,12%,-23%,nt
COc1cc(/C=C2\C(=N)N3N=CSC3=NC2=O)ccc1OS(=O)(=O)c1ccccc1[N+](=O)[O-],nt,nt,nt,7
COc1cccc(/C=C/C(=O)OCC(=O)c2c[nH]c3ccccc23)c1OC,?,-8%,?,-1
ClCc1csc(N/N=C/c2cccs2)n1,?,18µM*,?,3
N#Cc1ccccc1Cn1c(SCC(=O)NCc2ccccc2)nc2ccccc21,-2%,-8%,-14%,nt
c1ccc(Nc2nnc(SCc3cccc4ccccc34)s2)cc1,-10%,-10%,16µM*[quencher],1
Cc1cc(=O)c(C(=O)O)nn1-c1cccc(C(F)(F)F)c1,nt,nt,nt,1
Cc1ccc(NC(=S)Nc2cccc3cnccc23)cc1,?,?,-14%,-38*
Cc1cc2nc(-c3ccccc3)cc(=O)n2[nH]1,5%,-6%,-6%,-2
Cc1ccc(C(=O)C(NC(=O)c2ccco2)Nc2sc3c(c2C(N)=O)CCCC3)cc1 (configuration not stated),-12%,28µM*,?,-5
O=C(Cn1nc2ccccc2n1)N/N=C/c1cc(Cl)cc([N+](=O)[O-])c1O,8%,13µM*,?,8
O=C(O)c1cccc(Cn2c(Cl)c(/C=N/Nc3ccccc3)sc2=O)c1,?,18µM*,?,16
COc1cccc(/C=C/C2=CC3(C)CC2(C)C(c2cccc(OC)c2)CC3=O)c1 (configuration not stated),-9%[11.6 µM],-1%[11.5 µM],-3%[11.6 µM],0
CCCC/C=C/C(NC(=O)Oc1cccc(C(F)(F)F)c1)c1ccccc1 (configuration not stated),6%,-13%,-10%,-1
CN(Cc1ccccc1)S(=O)(=O)c1cccc2cccnc12,-9%,-7%,-14%,-31*
CCC(=O)N(C1=C(NC)C(=O)c2ccccc2C1=O)C(C)C,8%,-7%,0%,-41*
O=C(Nc1cccc(Cl)c1)c1ccc(F)c(S(=O)(=O)NCc2ccc3c(c2)OCO3)c1,?,-14%,16µM*[quencher],3
COc1ccccc1-c1cc(-c2ccccc2)nc(SCC(=O)O)c1C#N,nt,nt,nt,7
Nc1ccc(O)cc1C(=O)OCC(=O)C12CC3CC(CC(C3)C1)C2,14%,-13%,?,-47*
COc1ccc2c(c1)OCC1=C2CCC2(C)C(=O)CC=C12 (configuration not stated),?,20µM*,?,-34*
N#C/C(=N\Nc1ccc(S(=O)(=O)N2CCOCC2)cc1)C(N)=S,0%,?,-17%,-1
CCCCSc1nnc2c(n1)OC(C(=O)c1ccccc1)Nc1ccccc1-2 (configuration not stated),?,32µM*,?,2
O=C(NC1(O)C(=O)c2ccccc2C1=O)c1ccc(C(F)(F)F)cc1,?,nt,-15%,-19
O=S(=O)(c1ccc(F)cc1)N1CN(Cc2ccco2)c2nc3ccccc3nc21,?,32µM*,?,1
Cc1cc(Nc2cccc(C(F)(F)F)c2)nc2ccc(NC(=O)c3cccc(Cl)c3)cc12,?,?,7.1µM*[quencher],nt
CC(=O)Nc1sc(N/N=C/c2ccc(N(C)C)cc2)nc1-c1ccc(C)cc1,-6%,16µM*,32µM*[quencher],-4
Cc1nnc(NC(=O)Nc2cccc(Cl)c2)s1,1%,0%,-23%,2
CCOc1ccc(-c2cc3c(=O)n(CC(=O)Nc4c(C)cccc4C)ccn3n2)cc1,-8%,-12%,-5%,nt
COC(=O)[C@@]1(Cc2ccc(OC)cc2)[C@H]2c3cc(C(=O)N(C)C)n(Cc4cccc5ccccc45)c3C[C@H]2CN1C(=O)c1ccccc1,2%,?,-15%,1
